{
  "source": "the supplement of paper PMC4954754",
  "note": "“And” between values parts separate entries of the source, which are not always exact repeats. Identical values can stand only once. ± gives the uncertainty stated by the source.",
  "data": [
    {"test_system": "HEK293T-Rex ERSE-FLuc", "experiment": "ERSE-FLuc reporter activation, triplicate confirmation, relative to 500 nM thapsigargin (% of thapsigargin); higher = stronger ATF6/ERSE reporter activation", "details": "6.8 µM; 18 h; screen: confirmation", "experimental": "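HEK293T-Rex cells stably expressing the ERSE-firefly luciferase (BiP promoter, ATF6-preferring) or XBP1-splicing Renilla luciferase (IRE1/XBP1s) reporter, 1536-well plates, compound at 6.8 µM for 18 hr at 37 °C; luminescence read […] and expressed as % activation = 100*(compound - median DMSO)/(median 500 nM thapsigargin - median DMSO). Primary screen was single-pass; confirmation screen in triplicate (mean ± SD).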", "values": [
      {"smiles": "C/C=C(/C)C(=O)O[C@H]1C(C)=C2[C@H]([C@@H]1OC(=O)CCCCCCC)[C@@](C)(OC(C)=O)C[C@H](OC(=O)CCC)[C@@]1(O)[C@H]2OC(=O)[C@@]1(C)O", "ERSE-FLuc reporter activation": "109 and 88"},
      {"smiles": "CNc1ccc2oc(C[C@H]3O[C@@]4(CC[C@H]3C)O[C@H]([C@H](C)C(=O)c3ccc[nH]3)[C@H](C)C[C@H]4C)nc2c1C(=O)O", "ERSE-FLuc reporter activation": "63.9 ± 3.1"},
      {"smiles": "CC(=O)NC1C(OC2OC(CC(O)C3OC(n4ccc(=O)[nH]c4=O)C(O)C3O)C(O)C(O)C2NC(=O)/C=C\\CCCCCCCCCC(C)C)OC(CO)C(O)C1O", "note": "(stereo not given)", "ERSE-FLuc reporter activation": "162 ± 5.7"},
      {"smiles": "O=C(CCCN1CCC2(CC1)C(=O)NCN2c1ccccc1)c1ccc(F)cc1", "ERSE-FLuc reporter activation": "163 ± 21"},
      {"smiles": "O=C(CCCN1CCC2(CC1)C(=O)N(Cc1cccc(F)c1)CN2c1ccccc1)c1ccc(F)cc1", "ERSE-FLuc reporter activation": "215 ± 16"}
    ]}
  ]
}
